Among the data in PubChem BioAssay (NCATS) are activation and Potency values, retold here.

Molecules are shown by their SMILES. Inconclusive results are not listed. A number with no mark means an inactive call. Active and inactive are the calls of the source. Calls come from the whole dose curve; as a rule, active = well fitted curve in the direction sought with a large enough effect; inconclusive = small, poorly fitted or top-dose-only effect, or another doubt; inactive = no such curve, though single readings can be large; an effect the other way counts as inactive or inconclusive.

For assay [1], the target named is Cellular tumor antigen p53 (Homo sapiens) (UniProt P04637). The assay can be described thus: Primary qHTS for small molecule compounds that upregulate eGFP-tagged delta133p53alpha (in N-terminal) cells. (AID 2060322).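 For activation: cells pre-induced with doxycycline then dosed without doxycycline; 0% = DMSO vehicle and 100% = reference activator.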 Note: nearly all actives have a fitted effect of over 75% in size. Note: potency is the fitted concentration of half-maximal effect. The note with it: NCI-H358 eGFP-delta133p53alpha fluorescence, 24 h; activation: active compounds read high. Summed up:
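NCI-H358 cells pre-induced 24 h with 10 ng/ml doxycycline for eGFP-delta133p53alpha, plated dox-free and exposed 24 h at 37C to titrated compounds. Fixed, Hoechst-stained; gated GFP peak intensity by laser scanning cytometry, normalized to DMSO (0%) and 57.5 uM 5-azacytidine (100%).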
On the technique in general: Quantitative high-throughput screening tests each substance at several concentrations.

Assay [2] has as its target Aldehyde dehydrogenase, mitochondrial (Homo sapiens) (UniProt P05091). The assay can be described thus: qHTS for Inhibitors of the Aldehyde Dehydrogenase Family (ALDH2) Primary screen (AID 2061308).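 Note: plate controls were vehicle for no effect and reference inhibitor for full effect; nearly all actives have a fitted effect of over 55% in size.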 The note with it: ALDH2 enzyme inhibition qHTS, 1536-well; series mostly up to 56 µM.
Assay [3] has as its target Retinaldehyde dehydrogenase 3 (Homo sapiens) (UniProt P47895). The assay can be described thus: qHTS for Inhibitors of the Aldehyde Dehydrogenase Family (ALDH1A3) Primary screen (AID 2061315).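 Note: plate controls were DMSO vehicle for no effect and reference inhibitor for full effect.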 The note with it: ALDH inhibition qHTS; series mostly up to 56 µM.

Cellular tumor antigen p53 (Homo sapiens), sequence (P04637 whole entry, looked up): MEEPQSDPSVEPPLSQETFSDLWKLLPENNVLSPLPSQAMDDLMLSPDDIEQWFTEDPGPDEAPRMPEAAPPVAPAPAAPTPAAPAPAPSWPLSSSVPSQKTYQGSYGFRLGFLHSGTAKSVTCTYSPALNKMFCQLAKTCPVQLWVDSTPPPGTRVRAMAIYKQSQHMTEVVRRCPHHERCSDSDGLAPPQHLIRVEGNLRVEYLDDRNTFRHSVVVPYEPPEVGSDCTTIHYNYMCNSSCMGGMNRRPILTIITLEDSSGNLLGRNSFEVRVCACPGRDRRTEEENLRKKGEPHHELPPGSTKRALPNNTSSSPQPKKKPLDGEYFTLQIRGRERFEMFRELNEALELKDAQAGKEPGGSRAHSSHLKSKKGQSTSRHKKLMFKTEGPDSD

Regarding `CC(=O)O[C@H]1C[C@@H](O)C(C)(C)C2C[C@@H](OC(C)=O)[C@]3(C)C(CC[C@@]4(C)[C@H](c5ccoc5)OC(=O)[C@H]5O[C@]543)[C@]21C` (some centres not stated), in assay [1], the activation is 11.6%. The Potency entry in assay [2] and in assay [3] was “inactive” throughout.
Turning to `C/C=C(\C)C(=O)O[C@H]1C=CC(=O)O[C@H]1/C=C/[C@@H](O)[C@H](C)O`, the Potency in assay [1] was 26.9 µM (active). For the same compound, the Potency result in assay [2] and in assay [3] was “inactive” in each case.
On to `O=C(NOC[C@H](O)CO)c1ccc(F)c(F)c1Nc1ccc(I)cc1F`, for which the activation in assay [1] was 8.59%. Also, the Potency entry in assay [2] and in assay [3] was “inactive” each time.
For the compound `CC1(C)CCC2(C(=O)OC3OCC(O)C(O)C3O)CCC3(C)C(=CCC4C5(C)CC(O)C(OC6OC(COC7OCC(O)C(O)C7O)C(O)C(O)C6O)C(C)(C)C5CCC43C)C2C1` (configuration not stated), the activation in assay [1] is 4.46%. For the same compound, the Potency entry in assay [2] and in assay [3] was “inactive” throughout.
As for `C/C=C(\C)C(=O)O[C@H]1[C@@H](O[C@]2(COC(=O)CC(C)C)O[C@H](COC(=O)C(C)CC)[C@@H](OC(C)=O)[C@@H]2O)O[C@H](COC(C)=O)[C@@H](O)[C@@H]1O` (some centres not stated), the activation in assay [1] was 9.16%. Moreover, the Potency result in assay [2] and in assay [3] was “inactive” throughout.
On to `CC(C)CNC(=O)/C=C/CCCCc1ccc2c(c1)OCO2`, for which the activation in assay [1] was 10.7%. For the same compound, the Potency result in assay [2] and in assay [3] was “inactive” throughout.
Take `O=C(Cc1ccccc1)OC[C@H]1O[C@H](O[C@H]2O[C@H](CO)[C@@H](O)[C@H](O)[C@H]2O)[C@H](O)[C@@H](O)[C@@H]1O`: in assay [1], the activation is -3.05%. Moreover, the Potency entry in assay [2] and in assay [3] was “inactive” throughout.
As to `O=C1NC(Cc2ccccc2)C(=O)N2CCCC12` (configuration not stated), in assay [1], the activation is -16.8%. Moreover, the Potency result in assay [2] and in assay [3] was “inactive” throughout.
Take `CC1(C)CC[C@]2(C(=O)O[C@@H]3O[C@H](CO)[C@@H](O)[C@H](O)[C@H]3O)CC[C@]3(C)C(=CCC4[C@@]5(C)C[C@@H](O)[C@H](O)C(C)(C)C5CC[C@]43C)C2[C@@H]1O` (some centres not stated): the activation in assay [1] was -8.04%. Besides, the Potency entry in assay [2] and in assay [3] was “inactive” each time.
As to `C/C1=C\[C@@H](C)C[C@@H](C)[C@@H](Cc2cnco2)OC(=O)/C(C)=C/[C@@H](C)C[C@@H](C)[C@@H](Cc2cnco2)OC1=O`, the activation in assay [1] was 0%. The Potency result in assay [2] and in assay [3] was “inactive” in each case.
Consider `COC1C(CO)OC(n2cnc3c(=O)[nH]cnc32)C1O` (configuration not stated), for which the activation in assay [1] is -12.2%. In addition, the Potency entry in assay [2] and in assay [3] was “inactive” each time.
As for `CC1(C)C(=O)N2c3ccccc3[C@]3(CC(n4cnc5ccccc5c4=O)C(=O)O3)[C@H]2N1O` (some centres not stated), the activation in assay [1] was 1.53%. The Potency entry in assay [2] and in assay [3] was “inactive” each time.
As for `Cc1occc(=O)c1O[C@@H]1O[C@H](CO[C@@H]2OC[C@](O)(CO)[C@H]2O)[C@@H](O)[C@H](O)[C@H]1O`, the activation in assay [1] was 0%. Also, the Potency result in assay [2] and in assay [3] was “inactive” each time.
On to `CC(C)(O)CC(CO)NC(=O)CC(O)CC(=O)Cc1ccccc1` (configuration not stated), for which the activation in assay [1] is 22.1%. Also, the Potency entry in assay [2] and in assay [3] was “inactive” in each case.
